Screen size: about 16,000 compounds; about 2,600 (16%) were called active. Not shown: some 20% with an inconclusive outcome. Calls come from the whole dose curve; as a rule, active = well fitted curve in the direction sought with a large enough effect; inconclusive = small, poorly fitted or top-dose-only effect, or effect the other way; inactive = no such curve, though single readings can be large or run the other way. These entries were drawn from the full list.
target: Cytochrome P450 2D6 (Homo sapiens) (UniProt P10635); test: Cytochrome panel assay with activity outcomes; conditions: recombinant CYP, pro-luciferin dealkylation, luminescence, p450-cyp2d6; series mostly up to 57.1 µM; activity, negative = inhibition: at the top concentration
Sequence (P10635 whole entry, looked up): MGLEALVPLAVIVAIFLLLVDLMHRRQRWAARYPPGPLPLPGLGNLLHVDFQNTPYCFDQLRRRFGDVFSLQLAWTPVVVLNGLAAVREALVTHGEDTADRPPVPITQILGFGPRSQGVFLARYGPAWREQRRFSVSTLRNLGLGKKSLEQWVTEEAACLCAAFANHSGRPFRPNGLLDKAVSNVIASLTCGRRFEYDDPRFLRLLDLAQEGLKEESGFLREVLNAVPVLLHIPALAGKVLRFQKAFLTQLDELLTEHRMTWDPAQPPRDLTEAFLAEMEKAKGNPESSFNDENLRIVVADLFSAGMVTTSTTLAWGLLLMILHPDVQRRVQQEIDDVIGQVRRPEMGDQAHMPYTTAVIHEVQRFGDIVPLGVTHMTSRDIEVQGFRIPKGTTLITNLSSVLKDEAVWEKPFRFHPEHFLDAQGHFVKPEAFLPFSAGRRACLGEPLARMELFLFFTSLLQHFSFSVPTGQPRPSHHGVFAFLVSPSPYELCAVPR
% is set by controls: 0 for no effect and ±100 for the full control effect.

SMILES	activity, negative = inhibition	AC50
CCC(=O)OCN1C(=O)C=CC1=O	6.64% [at 11.4 µM] (inactive)	
Cn1c(=O)c(-c2cccs2)nc2cnc(N3CCNCC3)nc21	-7.69% (inactive)	
COc1ncc2nc(-c3cn(C)c4ccccc34)c(=O)n(C)c2n1	3.38% (inactive)	
COc1ccc(NS(=O)(=O)c2ccc(I)cc2)cc1N1CCN(C)CC1	-4.44% (inactive)	
CCOC(=O)N1CCN(c2c(-c3ccccc3)c3cc(Cl)ccc3[nH]c2=O)CC1		0.355 µM (active)
CC(=O)Nc1ccc(-c2cc(C(=O)O)c3cc4ccccc4cc3n2)cc1	-6.98% [at 11.4 µM] (inactive)	
CCOC(=O)c1ccccc1NC(=O)CSc1cccc[n+]1[O-]	-7.26% (inactive)	
COc1cc([C@H](O)CO)ccc1O	-1.2% (inactive)	
Clc1ccc(Cl)c(SCCCN2CCNCC2)c1		2.51 µM (active)
O=C1Oc2ccccc2C2(O)C3CCCCCC3C12 (centres undefined)	-17.5% (inactive)	
CCC(=O)Nc1nonc1-c1nc2ccccc2n1N(C(=O)CC)C(=O)CC	2.61% (inactive)	
CC1(C)N=C(N)N=C(N)N1c1cccc(OCc2cccc(N)c2)c1		2.51 µM (active)
CCOC(=O)CSC1=NC(=O)/C(=C\c2ccc(Cl)cc2)S1	-3.61% (inactive)	
COc1ccccc1N1CCN(CCCCN2C(=O)CCC2=O)CC1	-13.2% (inactive)	
C[C@H](C(=O)c1ccncc1)c1ccccn1	-3.93% [at 11.4 µM] (inactive)	
CCOC(=O)c1nnn(-c2nonc2N)c1-c1ccc(C)cc1	1.09% (inactive)	
CCOc1ccc(NC2=NCC(=O)N2Cc2cccs2)cc1		7.08 µM (active)
O=C(CCc1ccccc1)NNC(=O)C1CCCCC1	-6.85% (inactive)	
Cc1noc(C)c1-c1ccc2ncnc(N(C)C)c2c1	-8.41% (inactive)	
COc1cccc(Nc2ncc3nc(-c4cccs4)c(=O)n(Cc4cccs4)c3n2)c1	6.03% (inactive)	
CC(C)COc1ccc(C(=O)Nc2scc(-c3ccc(Cl)cc3Cl)c2C(N)=O)cc1	-3.75% (inactive)	
COc1ccc(Nc2ncc(C(=O)N3CCN(Cc4ccccc4)CC3)c3ccccc23)cc1	-6.13% (inactive)	
CN(C)/C=N/c1ncc(C(=O)c2ccc3ccccc3c2)s1	-19.7% (inactive)	
N=c1sccn1CC(=O)Nc1cccc(Oc2ccccc2)c1		1 µM (active)
Cn1c(=O)c(CCc2ccccc2)nc2cncnc21	-15% (inactive)	
N#Cc1cccc(NC(=O)N2CC[C@@]3(CCCN(C(=O)c4ccco4)C3)C2)c1		inactive

SMILES	activity, negative = inhibition	AC50
CCOC(=O)C1=C(CN2c3ccccc3CC2C)NC(=O)NC1c1ccccc1 (centres undefined)	-19.8% (inactive)	
COc1cccc(Cn2c(=O)c(-c3cccs3)nc3cnc(N4CCN(C)CC4)nc32)c1	-4.92% (inactive)	
CCn1c(SCc2ccc(C(=O)Nc3nccs3)cc2)nnc1-c1ccc(NC(C)=O)cc1	-29.1% (inactive)	
COc1cc(/C=C2/C(=N)N3C=CSC3=NC2=O)ccc1OCCCOc1c(C)cccc1C	-27.4% (inactive)	
N[C@@H](COP(=O)(O)O)C(=O)O	13.7% (inactive)	
CC1CCCC(NC(=O)C2CCN(S(=O)(=O)N3CCC4(CC3)OCCO4)CC2)C1C (centres undefined)	-11.3% (inactive)	
O=C(OC1CCN(c2ncc(C(F)(F)F)cc2Cl)CC1)c1cccc(C(F)(F)F)c1	-3.01% (inactive)	
O=[N+]([O-])c1ccc(N2CCCC2)cc1N1CCCC1	-17.6% (inactive)	
Cc1ccc([N+](=O)[O-])cc1N=C(c1cccc([N+](=O)[O-])c1)N1CCOCC1	-24.8% (inactive)	
CCc1ccccc1N1C(=O)c2cccc3c(N4CCOCC4)c([N+](=O)[O-])cc(c23)C1=O	2.74% (inactive)	
O=C(O)c1cc2c(cc1S(=O)(=O)O)[C@H]1[C@@H]([C@H]3[C@H]2[C@@]2(Cl)C(Cl)=C(Cl)[C@]3(Cl)C2(Cl)Cl)[C@]2(Cl)C(Cl)=C(Cl)[C@@]1(Cl)C2(Cl)Cl	-3.51% [at 11.4 µM] (inactive)	
COC(=O)c1ccccc1NC(=O)c1c(Br)cnn1C	-21.6% (inactive)	
CCOC(=O)CCN1C(=O)[C@H]2[C@H]3[C@H](O)[C@H](O)C/C(=N/OC[C@@H](O)COCc4ccco4)[C@@H]3CC[C@@H]2C1=O	7.94% [at 11.4 µM] (inactive)	
COc1cccc(Nc2ncc3nc(-c4ccc(Cl)cc4)c(=O)n(CCC#N)c3n2)c1	9.73% (inactive)	
CC1CCN(C(=O)C2CCN(S(=O)(=O)c3cccc4nonc34)CC2)CC1	-14.6% (inactive)	
CCOC(=O)c1sc(NC(=O)CSc2nc(C)cc(C)n2)c(C#N)c1C	-15.9% (inactive)	
O=C(O)Cn1c(-c2ccccc2)nc2ccccc21	-25.1% (inactive)	
COc1ccc(S(=O)(=O)Nc2ccc(S(=O)(=O)N3CCCCC3)cc2)cc1C	-0.01% (inactive)	
CC(C)CC(C(=O)OCC(=O)Nc1ncc(Cl)cc1Cl)N1C(=O)c2ccccc2C1=O (centres undefined)		25.1 µM (active)
CCCN(CCc1ccccc1)[C@H]1CCc2c(O)cccc2C1		0.501 µM (active)
CC[C@@H]1OC(=O)[C@H](C)[C@H](O[C@@H]2C[C@](C)(OC)[C@H](O)[C@H](C)O2)[C@H](C)[C@H](O[C@@H]2O[C@@H](C)C[C@@H](N(C)C)[C@@H]2O)[C@](C)(O)C[C@H](C)[C@@H]2N[C@H](COCCOC)O[C@H]([C@@H]2C)[C@]1(C)O	8.43% [at 25.6 µM] (inactive)	
COc1ncc2nc(-c3ccc(F)cc3)c(=O)n(C)c2n1	-2.72% (inactive)	
COc1ccc(-n2c(=O)c(-c3cccs3)nc3cncnc32)cc1	0.751% (inactive)	
CN1CCN(c2ncc3ncc(=O)n(CCC#N)c3n2)CC1	1.57% (inactive)	
COc1ccc(-n2c(CNC(=O)c3cc(OC)c(OC)c(OC)c3)n[nH]c2=S)cc1	-2.75% (inactive)	
Cc1ccc2c(c1)N(CC(=O)NC1CCCc3ccccc31)C(=O)CO2 (centres undefined)		12.6 µM (active)

SMILES	activity, negative = inhibition	AC50
COC(=O)c1cnn(C(=O)c2cc(OC)ccc2Br)c1N	2.31% (inactive)	
Clc1ccc(-c2nnc(-c3cccc4ccccc34)o2)cc1Cl	17.5% [at 11.4 µM] (inactive)	
Nc1ccc(Nc2ccccc2)cc1	-17.3% (inactive)	
O=C(O)c1cc2cc(OCc3ccccc3)ccc2[nH]1	-1.31% (inactive)	
Cc1cc(C)cc(N(C(=O)C2CCCC2)C2C=CS(=O)(=O)C2)c1 (centres undefined)	-12.9% (inactive)	
COc1ccc2[nH]cc(CCNc3cc(-c4ccccc4C)ncn3)c2c1		7.94 µM (active)
CC(C)(C)NCC[C@@H](O)c1cc(C(F)(F)F)nc2c(C(F)(F)F)cccc12		0.316 µM (active)
COc1ccc(Nc2cc(=O)n(C3CCCCC3)c(=O)[nH]2)c(OC)c1	2.69% (inactive)	
Cc1cc2c(ncn2Cc2ccccc2)c([N+](=O)[O-])c1C	8.41% (inactive)	
CCN(CC)c1nc(Nc2ccccc2)nc(Oc2ccc(C(=O)OC)cc2)n1	-6.17% (inactive)	
COc1ccc(NC(=O)c2ncn[nH]2)cc1	4.49% (inactive)	
C/C(=N\NC(=S)Nc1cccc(C)c1)c1ccccc1	-25.1% (inactive)	
CSc1nc(N)c2ncn([C@H]3O[C@H](COP(=O)(O)OP(=O)(O)O)[C@@H](O)[C@@H]3O)c2n1	1.14% (inactive)	
O=C(N/N=C\c1ccc(-c2ccccc2[N+](=O)[O-])o1)C1COc2cc3ccccc3cc2O1 (centres undefined)	4.5% (inactive)	
CC(=O)N[C@@H]1CONC1=O	18.4% [at 11.4 µM] (inactive)	
COCCNC(=O)COc1ccc(OCCNC[C@@H](O)COc2ccccc2)cc1		5.01 µM (active)
COc1ccc(/C=C\C(=O)Nc2ccccc2C(=O)O)cc1OC	-0.45% (inactive)	
O=c1c(Cc2ccccc2)c(O)nc2n1CCS2	16% (inactive)	
Cc1cccc(CNc2ccnc(-c3ccccc3CN(C)C)n2)c1		2.51 µM (active)
CC1=C(C(=O)N2CCCCCC2)C2(CCC(C)CC2)OC1=O (centres undefined)	-5% (inactive)	
Nc1nc(Sc2ccc([N+](=O)[O-])c3nonc23)c2[nH]cnc2n1	3.81% [at 11.4 µM] (inactive)	
Cc1ccc2c(C)nc(Nc3nc(CSc4nc5ccccc5[nH]4)cc(=O)[nH]3)nc2c1		3.55 µM (active)
Cn1c(=O)[nH]c2ncn(C)c2c1=O	7.29% (inactive)	
COc1ccc(C/C(N)=N/OC(=O)Cc2ccccc2)cc1OC	-9.36% (inactive)	
COc1cc(C(=O)NCCC(C)C)c([N+](=O)[O-])cc1OC	11.9% (inactive)	
O=C(O)[C@@H](S)[C@H](S)C(=O)O	-4.31% [at 11.4 µM] (inactive)	

SMILES	activity, negative = inhibition	AC50
O=C(N/N=C/c1ccco1)c1ccc(Br)o1	13.5% (inactive)	
CN(Cc1ccco1)c1ncnc2ccc(-c3cccnc3)cc12		2 µM (active)
COc1ccc(NC(=O)COC(=O)Cn2c(C)nc3ccccc32)cc1OC	16.2% (inactive)	
CCOC(=O)N1CCC(NC(=O)c2cc(S(=O)(=O)N3CCCC3)cn2C)CC1	-6.26% (inactive)	
CCCn1cnc2c1c(=O)n(CCCCC(C)=O)c(=O)n2C	5.76% (inactive)	
CN1CCc2c(c3ccccc3n2C)C1		12.6 µM (active)
COc1ccc(CN2C(=O)c3ccccc3C(/C=N\OCc3ccc(F)cc3)C2=O)cc1 (centres undefined)	-3.7% (inactive)	
C[C@@H](Cc1ccccc1)Nc1ncnc2c1ncn2[C@@H]1O[C@@H](CO)[C@H](O)[C@@H]1O	-5.49% (inactive)	
CC(C)Oc1ccc(CNC(=O)CC(c2ccccc2)c2cc(Cl)ccc2O)cc1 (centres undefined)		14.1 µM (active)
COCC(=O)Nc1ccc(-c2cn3cccnc3n2)cc1	23.5% (inactive)	
O=C(Nc1nccs1)c1sc2cc(Cl)ccc2c1Cl	-8.42% (inactive)	
CN(Cc1ccco1)c1ncnc2ccc(-c3cccc(NS(C)(=O)=O)c3)cc12		20 µM (active)
COC(=O)[C@H]1C[C@@H]1[C@H](NC(=O)Oc1ccc(F)cc1)c1ccccc1	-5.03% (inactive)	
NC1=NC2(CCCCCC2)n2c(nc3ccccc32)N1		12.6 µM (active)
CC1=NNC(=S)NCCCN2CCN(CCCNC(=S)NN=C(C)C=NNC(=S)NCCCN3CCN(CCCNC(=S)NN=C1)CC3)CC2	-0.261% [at 11.4 µM] (inactive)	
CCc1ccccc1NC(=O)c1ccc(F)c(S(=O)(=O)N2CCC(C(N)=O)CC2)c1	-13.2% (inactive)	
Cc1noc(C)c1-c1cc(NCc2cccnc2)ncn1	8.5% (inactive)	
CN1CC[C@@]2(CCCN(C(=O)c3cccc(F)c3)C2)C1	-10.5% (inactive)	
COC(=O)c1c(C)[nH]c(C)c1C(=O)c1ccccc1Cc1ccccc1	-2.67% (inactive)	
CN(C)C(=O)c1ccc(-c2ccc3ncnc(N(C)C)c3c2)cc1	-8.04% (inactive)	
COc1cccc(NC(=O)CSc2nc3ccccc3cc2Cc2ccccc2)c1	-12.4% (inactive)	
c1ccc(CNc2ncncc2-c2ccc3c(c2)OCO3)cc1		12.6 µM (active)
COC(=O)C1=C(N)Oc2cc(C)n(CC3CCCO3)c(=O)c2C1c1ccccc1OC (centres undefined)	0.229% (inactive)	
O=C(N/N=C/C1C(c2ccccc2)C1(Cl)Cl)c1cccc(Br)c1 (centres undefined)		7.08 µM (active)
COC(=O)[C@@H]1CC[C@H](C)[C@@H](c2ccc(C)cc2)N1C(=O)c1ccc(/C=N\O[C@@H]2O[C@H](COC(C)=O)[C@H](OC(C)=O)[C@H](OC(C)=O)[C@H]2OC(C)=O)cc1	-6.2% [at 11.4 µM] (inactive)	
COC(Cn1c(C)c(C(C)=O)c(C(C)=O)c1C)OC	17.2% (inactive)	

From PubChem BioAssay AID1851 (National Center for Advancing Translational Sciences (NCATS), 2009)
